The text below walks through data of the antibiotic and cytotoxicity screens of Wong et al. (2023).

About 1,500 (3.8%) of roughly 39,000 compounds were called active. The full list was thinned out, with actives kept by preference.

The subject of the experiment is HSkMC (human skeletal muscle cells). Briefly: cytotoxicity call (relative viability < 0.9). Particulars: 10 µM.
`C[C@@H]1CN([C@@H](C)CO)C(=O)c2cc(NC(=O)Nc3ccc4c(c3)OCO4)ccc2O[C@H]1CN(C)Cc1ccc(Cl)c(Cl)c1`: the cytotoxicity call was “inactive”.
With `C[C@H]1CN([C@@H](C)CO)C(=O)Cc2cc(NC(=O)Cn3cnnn3)ccc2O[C@H]1CN(C)Cc1ccccc1` the entry was “inactive”.
Then `NC(=O)[C@H]1[C@@H]2C(=O)O[C@@H](c3ccccc3)[C@@H](c3ccccc3)N2[C@@H](c2ccc(O)cc2)[C@]12C(=O)Nc1ccc(C#CC3(O)CCCCCC3)cc12`, with “inactive”.
Consider `C[C@H](CO)N1C[C@H](C)[C@@H](CN(C)S(=O)(=O)c2cccs2)Oc2c(NS(=O)(=O)c3cn(C)cn3)cccc2C1=O`, for which the cytotoxicity call was “inactive”.
With `C=CC[C@@H](CC(=O)N(CCO)Cc1ccccc1)C(=O)N[C@H](COC(=O)[C@@H](CC=C)CC(=O)OC(C)(C)C)Cc1c[nH]c2ccccc12` the entry was “inactive”; with `C[C@H]1CN([C@@H](C)CO)C(=O)c2cccc(NC(=O)c3nc4ccccc4s3)c2O[C@@H]1CN(C)C(=O)Nc1cccc2ccccc12`, “inactive”; with `COCOc1ccc2cc(Br)ccc2c1-c1c(OCOC)ccc2cc(Br)ccc12`, “active”.
With `C[C@@H]1CN([C@@H](C)CO)C(=O)c2cccc(NS(=O)(=O)c3ccc(F)cc3)c2O[C@H]1CN(C)S(=O)(=O)c1cccs1` the entry was “inactive”; with `CC(C)C#Cc1cnc2c(c1)C(=O)N([C@H](C)CO)C[C@H](C)[C@H](CN(C)S(=O)(=O)c1cn(C)cn1)O2`, “inactive”.
Then `C=C(NC(=O)C(=C)NC(=O)c1csc(C2=NC3c4csc(n4)C4NC(=O)c5csc(n5)C(C(C)(O)C(C)O)NC(=O)C5CSC(=N5)C(=CC)NC(=O)C(C(C)O)NC(=O)c5csc(n5)C3(CC2)NC(=O)C(C)NC(=O)C(=C)NC(=O)C(C)NC(=O)C(C(C)CC)NC2C=Cc3c(C(C)O)cc(nc3C2O)C(=O)OC4C)n1)C(N)=O` (stereo unspecified), with “inactive”.
Consider `COc1ccc(NC(=O)N(C)C[C@@H]2Oc3c(NS(C)(=O)=O)cccc3C(=O)N([C@@H](C)CO)C[C@H]2C)cc1`, for which the cytotoxicity call is “inactive”.
With `COc1ccc(S(=O)(=O)Nc2ccc3c(c2)C(=O)N([C@@H](C)CO)C[C@@H](C)[C@@H](CN(C)Cc2ccccc2)OCCCC[C@H](C)O3)cc1` the entry was “inactive”.
Then `COc1ccc(S(=O)(=O)N(C)C[C@@H]2Oc3ccc(NC(=O)CCCN(C)C)cc3CC(=O)N([C@@H](C)CO)C[C@@H]2C)cc1`, with “inactive”; and `COc1ccc(S(=O)(=O)Nc2ccc3c(c2)C(=O)N([C@@H](C)CO)C[C@H](C)[C@H](CN(C)C(=O)c2ccccc2)OCCCC[C@@H](C)O3)cc1`, with “inactive”; and `COc1ccc(S(=O)(=O)N(C)C[C@H]2Oc3ccc(NS(=O)(=O)c4cn(C)cn4)cc3CC(=O)N([C@@H](C)CO)C[C@@H]2C)cc1`, with “inactive”.
As to `COc1ccc(S(=O)(=O)N2C[C@H](O)COC[C@@H]3O[C@@H](CC(=O)NCCCN(C)C)CC[C@H]32)cc1`, the cytotoxicity call was “inactive”.
With `C[C@H]1CN([C@@H](C)CO)S(=O)(=O)c2ccc(C#CC3CC3)cc2O[C@H]1CN(C)C(=O)c1cccc(F)c1`, the cytotoxicity call is “inactive”.
With `O=C(NCCCN1CCOCC1)[C@H]1[C@H](CO)[C@H]2Cn3c(cccc3=O)[C@@H]1N2C(=O)C1CCCCC1` the entry was “inactive”; with `CCCCc1oc2ccc(NS(C)(=O)=O)cc2c1C(=O)c1ccc(OCCCN(CCCC)CCCC)cc1`, “active”; with `C[C@@H]1CCCCO[C@H](CN(C)Cc2ccc(Cl)c(Cl)c2)[C@@H](C)CN([C@@H](C)CO)C(=O)c2cc(NC(=O)Nc3ccc4c(c3)OCO4)ccc2O1`, “inactive”.
With `C[C@@H]1CN([C@H](C)CO)C(=O)Cc2cc(NC(=O)CCCCCC(=O)Nc3ccccc3N)ccc2O[C@H]1CN(C)CC1CCCCC1` the entry was “inactive”; with `C[C@@H]1CCCCO[C@@H](CN(C)Cc2ccc(C(F)(F)F)cc2)[C@H](C)CN([C@@H](C)CO)C(=O)c2cc(NC(=O)Nc3ccc(F)cc3)ccc2O1`, “inactive”; with `C[C@H](CO)N1C[C@H](C)[C@H](CN(C)C(=O)Nc2ccc(C(F)(F)F)cc2)Oc2c(NS(=O)(=O)c3ccc(Cl)cc3)cccc2C1=O`, “active”.
With `C[C@@H]1CN([C@@H](C)CO)C(=O)c2cc(NC(=O)Nc3ccccc3)ccc2O[C@@H]1CN(C)Cc1ccc(Oc2ccccc2)cc1` the entry was “active”; with `C[C@H](CO)N1C[C@H](C)[C@@H](CN(C)Cc2ccc(Cl)c(Cl)c2)Oc2ccc(NC(=O)Nc3ccccc3)cc2CC1=O`, “inactive”.
As to `OC[C@H]1CC[C@@H]2O[C@H](CCc3ccc(C#CCc4ccccc4)cc3)[C@@H](n3cc(-c4ccccc4)nn3)C[C@@H]2O1`, the cytotoxicity call is “inactive”.
Then `C[C@@H]1CN([C@H](C)CO)C(=O)c2cccc(NC(=O)Nc3ccc(C(F)(F)F)cc3)c2O[C@@H]1CN(C)C(=O)Nc1ccc(F)cc1`, with “inactive”.
Then `CN1C2CCC1CC(OC(c1ccccc1)c1ccccc1)C2.CS(=O)(=O)O` (stereo unspecified), with “inactive”; and `C[C@@H]1CN([C@@H](C)CO)S(=O)(=O)c2ccc(C#CCN(C)C)cc2O[C@@H]1CN(C)Cc1ccc2c(c1)OCO2`, with “inactive”.
With `C[C@@H]1CCCCO[C@@H](CN(C)S(=O)(=O)c2ccccc2)[C@H](C)CN([C@H](C)CO)C(=O)c2cc(NS(=O)(=O)c3ccc(Cl)cc3)ccc2O1` the entry was “inactive”; with `Cc1ccccc1-c1ccc2c(c1)O[C@@H](CN(C)C(=O)Nc1ccc(C(F)(F)F)cc1)[C@H](C)CN([C@H](C)CO)S2(=O)=O`, “inactive”; with `O=C(NO)c1cccc(C(=O)N/N=C/c2cc(I)cc(I)c2O)c1`, “inactive”.
As for `C[C@H](CO)N1C[C@H](C)[C@@H](CN(C)Cc2ccc3c(c2)OCO3)Oc2ncc(Br)cc2C1=O`, the cytotoxicity call was “inactive”.
With `O=C(C[C@H]1CC[C@H]2[C@@H](COC[C@@H](O)CN2S(=O)(=O)c2ccc(Oc3ccccc3)cc2)O1)NC1CCC1` the entry was “inactive”; with `Cc1ccc(S(=O)(=O)Nc2ccc3c(c2)C(=O)N([C@H](C)CO)C[C@@H](C)[C@@H](CN(C)Cc2ccc(-c4ccccc4)cc2)O3)cc1`, “active”.
With `C[C@@H]1CN([C@@H](C)CO)C(=O)c2cc(NC(=O)Nc3ccc(C(F)(F)F)cc3)ccc2O[C@@H](C)CCCCO[C@H]1CN(C)Cc1ccc(C(F)(F)F)cc1` the entry was “inactive”.
